Source: PubChem BioAssay AID1540 (National Center for Advancing Translational Sciences (NCATS), 2009)
Where “and” joins values, the source holds several entries; their conditions need not be identical. Equal values may be shown once. Results filed as inconclusive are left out. Where a structure was tested more than once in an assay, its records may differ in their call. Calls of active or inactive are those of the source. The call rests on the fitted dose curve; in most records, active means well fitted activation curve with a large enough effect; inconclusive means small, poorly fitted or top-dose-only effect, or effect the other way; inactive means flat fitted curve, though single readings scatter.

biological target: Pyruvate kinase PKM (Homo sapiens) (UniProt P14618); assay: Secondary assay for Activators of Human Pyruvate Kinase M2 isoform; conditions: purified hPK-M2, LDH-coupled NADH fluorescence kinetic; series mostly up to 57.5 µM; activation: at the top concentration
Sequence (P14618 whole entry, looked up, canonical isoform): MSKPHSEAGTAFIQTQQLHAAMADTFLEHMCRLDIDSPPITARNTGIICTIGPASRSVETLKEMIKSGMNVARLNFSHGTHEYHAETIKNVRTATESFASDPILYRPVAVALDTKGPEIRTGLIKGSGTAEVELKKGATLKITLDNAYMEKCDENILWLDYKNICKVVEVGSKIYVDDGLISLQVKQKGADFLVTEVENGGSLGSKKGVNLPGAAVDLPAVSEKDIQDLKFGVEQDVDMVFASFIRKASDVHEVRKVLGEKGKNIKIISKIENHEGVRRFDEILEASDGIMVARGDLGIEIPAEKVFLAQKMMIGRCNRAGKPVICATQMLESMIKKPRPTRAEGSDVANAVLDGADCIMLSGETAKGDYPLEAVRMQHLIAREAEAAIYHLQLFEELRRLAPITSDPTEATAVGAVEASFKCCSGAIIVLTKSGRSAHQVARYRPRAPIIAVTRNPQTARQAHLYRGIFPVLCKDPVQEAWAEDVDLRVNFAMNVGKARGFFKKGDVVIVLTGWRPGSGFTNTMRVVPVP
Description: Confirmatory assay NIH Chemical Genomics Center [NCGC] Matthew G. Vander Heiden, M.D., Ph.D. [Harvard Medical School, 77 Avenue Louis Pasteur, Boston, MA 02115] NCGC Assay Overview: Human pyruvate kinase muscle 2 (hPK-M2)enzyme was supplied as a highly purified (>95% pure) preparation from Harvard Medical School and a secondary assay was used to evaluate compounds. This assay couples the formation of pyruvate from hPK-M2 using lactate dehydrogenase (LDH) and NADH. The depletion of NADH is followed in a fluorescent-based kinetic assay that follows the formation of pyruvate to lactate, as catalyzed LDH (described by Hannaert et al., 2002)1 Pyruvate kinase substrates, PEP and ADP, were present in the assay at 0.1 mM and 4 mM respectively. In this kinetic assay initial rates were determined by following the fluorescence of NADH depletion.
NCGC Assay Protocol Summary: Three uL of substrate mix (final concentration, 50 mM Tris-Cl pH 8.0, 200 mM KCl, 15 mM MgCl2, 0.1 mM PEP, 4.0 mM ADP, and 0.2 mM NADH) was dispensed into black-solid 1536 well plates. 23 nL of compounds were delivered by a pin tool and 1 uL of enzyme mix (final concentrations, 10 nM hPK-M2 and 1 uM of LDH) was added. Plates were immediately placed in ViewLux (Perkin Elmer) and NADH fluorescence was determined at 30 second exposure intervals for between 3 and 6 minutes. Data were normalized to the uninhibited and EC100 activation using known activators such as fructose-bis-phosphate.

SMILES	Potency	activation
COc1cc(F)c(S(=O)(=O)N2CCN(S(=O)(=O)c3ccc(NC(C)=O)cc3)CC2)c(F)c1	14600 nM (active)	–
COc1cccc(S(=O)(=O)N2CCN(S(=O)(=O)c3ccc4c(c3)OCCO4)CC2)c1	562 nM (active)	–
CN(C)c1cccc(S(=O)(=O)N2CCN(S(=O)(=O)c3ccc4c(c3)OCCO4)CC2)c1	–	-8.86% (inactive)
COc1cc(F)c(S(=O)(=O)N2CCCN(S(=O)(=O)c3ccc4c(c3)OCCO4)CC2)c(F)c1	58 nM (active)	–
COc1cc(F)c(S(=O)(=O)N2CCCN(S(=O)(=O)c3ccc(NC(C)=O)cc3)CC2)c(F)c1	6510 nM (active)	–
COc1ccc(S(=O)(=O)N2CCN(S(=O)(=O)c3c(F)cccc3F)CC2)cc1	inactive and 141 nM (active)	–
CC(O)c1cc2c(s1)c1cnn(Cc3ccccc3F)c(=O)c1n2C (stereo not given)	398 nM (active)	–
Cn1c2cc(Br)sc2c2cnn(Cc3c(F)cccc3F)c(=O)c21	631 nM (active)	–
O=S(=O)(c1ccc(F)cc1)N1CCN(S(=O)(=O)c2ccc3c(c2)OCCO3)CC1	199 nM (active)	–
Cc1cc2c(s1)c1cnn(Cc3ccc(Cl)cc3)c(=O)c1n2C	1120 nM (active)	–
Cn1c2cc(C=O)sc2c2cnn(Cc3ccccc3F)c(=O)c21	282 nM (active)	–
O=C(N1CCc2ccc(S(=O)(=O)N3CCN(S(=O)(=O)c4ccc5c(c4)OCCO5)CC3)cc2C1)C(F)(F)F	1120 nM (active)	–
COc1cc(F)c(S(=O)(=O)N2CCCN(S(=O)(=O)c3cccc(NC(C)=O)c3)CC2)c(F)c1	2910 nM (active)	–
CC(C)c1cc2c(s1)c1cnn(Cc3ccccc3F)c(=O)c1n2C	1410 nM (active)	–
CSc1cc2c(s1)c1cnn(Cc3ccccc3F)c(=O)c1n2C	708 nM (active)	–
O=C(O)c1cc(F)c(S(=O)(=O)N2CCN(S(=O)(=O)c3ccc4c(c3)OCCO4)CC2)cc1F	31600 nM (active)	–
CC(=O)Nc1cccc(S(=O)(=O)N2CCCN(S(=O)(=O)c3ccc4c(c3)OCCO4)CC2)c1	819 nM (active)	–
Cn1c2ccsc2c2cnn(Cc3ccc(F)cc3)c(=O)c21	562 nM (active)	–
Cc1ccc(C)c(OC2=NS(=O)(=O)c3ccccc32)c1	–	-6.5% (inactive)
CSc1cc2c(s1)c1cnn(Cc3cccc(O)c3)c(=O)c1n2C	65.1 nM (active)	–

SMILES	Potency	activation
O=C(O)Cc1cc(F)c(S(=O)(=O)N2CCN(S(=O)(=O)c3ccc4c(c3)OCCO4)CC2)cc1F	14100 nM (active)	–
C=Cc1cc(F)c(S(=O)(=O)N2CCN(S(=O)(=O)c3ccc4c(c3)OCCO4)CC2)cc1F	2000 nM (active)	–
COC(=O)c1cc2c(s1)c1cnn(Cc3ccccc3F)c(=O)c1n2C	355 nM (active)	–
O=S(=O)(c1ccc2c(c1)OCCO2)N1CCN(S(=O)(=O)c2c(F)ccc(O)c2F)CC1	355 nM (active)	–
Cc1cc2c(s1)c1cnn(Cc3cccc(Cl)c3)c(=O)c1n2C	355 nM (active)	–
Cn1c2cc(Br)sc2c2cnn(Cc3ccc(F)cc3F)c(=O)c21	708 nM (active)	–
Nc1cccc(S(=O)(=O)N2CCN(S(=O)(=O)c3ccc4c(c3)OCCO4)CC2)c1	146 nM (active)	–
Cc1cc2c(s1)c1cnn(Cc3cccc(Cn4ncc5c6sc(C)cc6n(C)c5c4=O)c3F)c(=O)c1n2C	35500 nM (active)	–
O=S(=O)(c1c(F)cccc1F)N1CCN(S(=O)(=O)c2c(F)cccc2F)CC1	126 nM (active)	–
O=S(=O)(c1ccc(Cl)cc1)N1CCN(S(=O)(=O)c2ccc3c(c2)OCCO3)CC1	1120 nM (active)	–
Cc1cc2c(s1)c1cnn(Cc3cccc(F)c3F)c(=O)c1n2C	501 nM (active)	–
Cn1c2cc(B(O)O)sc2c2cnn(Cc3ccccc3F)c(=O)c21	15800 nM (active)	–
COc1cccc(Cn2ncc3c4sc(B(O)O)cc4n(C)c3c2=O)c1	17800 nM (active)	–
Cc1cc2c(s1)c1cnn(Cc3ccccc3Cl)c(=O)c1n2C	562 nM (active)	–
O=S(=O)(c1ccccc1)N1CCN(S(=O)(=O)c2ccc3c(c2)OCCO3)CC1	447 nM (active)	–
Cn1c2cc(Br)sc2c2cnn(Cc3ccc(F)cc3)c(=O)c21	794 nM (active)	–
COc1cc(F)c(S(=O)(=O)N2CCCN(S(=O)(=O)c3ccc(N)cc3)CC2)c(F)c1	1300 nM (active)	–
Cn1ccc2cc(S(=O)(=O)N3CCN(S(=O)(=O)c4c(F)cccc4F)CC3)ccc21	1410 nM (active)	–
O=S(=O)(NCCNS(=O)(=O)c1c(F)cccc1F)c1ccc2c(c1)OCCO2	–	25.3% (inactive)
CCCc1cc(F)c(S(=O)(=O)N2CCN(S(=O)(=O)c3ccc4c(c3)OCCO4)CC2)cc1F	8910 nM (active)	–
